In article PMC4336329 (PLoS ONE, 2015):
The campaign covered roughly 310,000 compounds. About 14,000 (4.5%) showed an effect of 50% or more. The effect is printed as a negative number. Many of the other results were omitted from the sample, so strong results are more common in it than they were.

Molecular target: human ether-à-go-go-related gene (hERG) potassium channel (human, UniProt Q12809)
Assay: primary screen, population patch clamp on CHO cells stably expressing hERG; higher = less effect of the substance
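Also: peak tail current of the secondary pulse compared with the same well before compound.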

Chain of human ether-à-go-go-related gene (hERG) potassium channel (Q12809 whole entry, looked up): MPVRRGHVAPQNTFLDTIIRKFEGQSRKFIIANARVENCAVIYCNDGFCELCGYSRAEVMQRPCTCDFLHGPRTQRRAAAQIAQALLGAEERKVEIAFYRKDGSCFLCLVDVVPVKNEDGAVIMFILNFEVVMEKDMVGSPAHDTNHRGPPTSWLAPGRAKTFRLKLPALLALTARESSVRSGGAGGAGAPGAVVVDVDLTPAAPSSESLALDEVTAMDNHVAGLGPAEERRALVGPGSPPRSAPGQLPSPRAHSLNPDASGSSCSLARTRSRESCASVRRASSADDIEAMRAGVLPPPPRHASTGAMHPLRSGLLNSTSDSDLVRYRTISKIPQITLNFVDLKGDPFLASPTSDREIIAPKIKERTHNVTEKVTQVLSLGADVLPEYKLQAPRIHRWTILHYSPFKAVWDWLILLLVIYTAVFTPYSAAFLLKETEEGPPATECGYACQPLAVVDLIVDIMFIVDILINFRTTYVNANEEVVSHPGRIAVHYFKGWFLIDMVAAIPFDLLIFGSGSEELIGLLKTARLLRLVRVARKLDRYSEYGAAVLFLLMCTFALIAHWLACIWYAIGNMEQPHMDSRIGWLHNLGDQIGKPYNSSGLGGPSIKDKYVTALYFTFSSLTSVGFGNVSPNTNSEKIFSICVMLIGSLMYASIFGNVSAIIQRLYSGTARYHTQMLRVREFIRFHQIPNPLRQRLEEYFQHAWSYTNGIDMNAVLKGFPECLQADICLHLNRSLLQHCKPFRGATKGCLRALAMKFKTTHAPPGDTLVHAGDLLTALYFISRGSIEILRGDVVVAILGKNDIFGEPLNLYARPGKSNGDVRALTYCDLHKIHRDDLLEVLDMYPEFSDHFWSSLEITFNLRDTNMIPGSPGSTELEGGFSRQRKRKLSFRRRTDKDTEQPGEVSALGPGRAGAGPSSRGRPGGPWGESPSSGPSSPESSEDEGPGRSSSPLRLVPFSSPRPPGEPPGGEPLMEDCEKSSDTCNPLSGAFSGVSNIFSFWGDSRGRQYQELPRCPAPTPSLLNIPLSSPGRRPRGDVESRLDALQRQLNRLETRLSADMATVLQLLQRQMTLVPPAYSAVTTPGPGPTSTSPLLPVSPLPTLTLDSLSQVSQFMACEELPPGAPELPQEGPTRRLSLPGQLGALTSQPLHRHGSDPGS

| SMILES | hERG current change (%, negative = inhibition) at 10uM [%] |
| --- | --- |
| NC(=O)Cc1ccc(C(=O)c2ccccc2)s1 | 7.3 |
| CCCNC(=O)C1CCN(S(=O)(=O)c2ccc(Br)cc2)CC1 | -1.78 |
| COc1ccc(N2CCN(C(=O)CCCC3=NS(=O)(=O)c4ccccc4N3)CC2)cc1 | -7.68 |
| CN1CCN(CCCN(Cc2cccs2)C(=S)Nc2ccc(Cl)cc2)CC1 | -71.8 |
| COc1c([N+](=O)[O-])c(=O)oc2ccccc12 | 15.4 |
| CCCCn1c(N)c(N(CCC(C)C)C(=O)c2cc(Cl)nc3ccccc23)c(=O)[nH]c1=O | 15.2 |
| Cc1ccc(N2C(=O)Nc3ccc(Br)cc3C2(O)C(=O)NCCN(C)C)cc1C (centres unmarked) | 21.4 |
| O=C(Nc1ncc2c(n1)CC(c1cccc(Cl)c1)CC2=O)c1ccco1 (centres unmarked) | -39 |
| O=C(COc1ccccc1Cl)NNC(=O)c1ccc(-n2cncn2)c([N+](=O)[O-])c1 | 10.9 |
| Cc1ccc(NC(=O)NC(=O)CSc2nnc(-c3ccc(Cl)cc3Cl)n2N)c(C)c1 | -6.38 |
| O=C(O)CCC(NS(=O)(=O)c1ccc(N2CCCC2=O)cc1)C(=O)O (centres unmarked) | -7.11 |
| Cc1c(C(c2ccc(F)cc2)c2c(O)c3ccccc3oc2=O)c(=O)n(-c2ccccc2)n1C (centres unmarked) | -20.9 |
| CCOc1ccccc1NC(=O)CSc1ccc2nnc(-c3cccnc3)n2n1 | -61.9 |
| Fc1ccc(N2CCN(c3nc(CN4CCOCC4)nc4scc(-c5ccccc5)c34)CC2)cc1 | -5.05 |
| COCCNC(=O)CCC1CCN(Cc2cccc(Oc3ccccc3)c2)CC1 | -55.3 |
| COc1ccc(N(CC(=O)N2CCN(Cc3ccccc3)CC2)S(=O)(=O)c2ccccc2)cc1 | -26.3 |
| COc1ccccc1NC(=O)c1ccc(-c2ccccc2[N+](=O)[O-])o1 | 26.7 |
| COc1ccc(N(CC(O)CN2C(=O)NC(C)(C)C2=O)S(=O)(=O)c2ccc(C)cc2)cc1 (centres unmarked) | -11.6 |
| Cc1ccc(-n2nc3c(=O)n(C(C)C(=O)NCc4ccc5c(c4)OCO5)nc(C)c3c2C)cc1 (centres unmarked) | 1.78 |
| Cc1ccc(NC(=O)c2ccc(OC(=O)c3cc4ccccc4o3)cc2)cc1 | 8.66 |
| O=C(COC(=O)c1cc(=O)[nH]c2ccccc12)Nc1ccc(Cl)cn1 | 6.92 |
| CCCN1CCC(=O)N([C@H](CSc2ccc(OC)cc2)Cc2ccccc2)CC1 | -70.5 |

| SMILES | hERG current change (%, negative = inhibition) at 10uM [%] |
| --- | --- |
| CCOC(=O)c1ccccc1NC(=S)N1CCN(C2CCCCC2)CC1 | -62.3 |
| COc1ccc(-n2ncc3c2CC(C)(C)CC3NC(=O)c2oc(C)cc2C)cc1 (centres unmarked) | 15.2 |
| O=C(CC12CC3CC(CC(C3)C1)C2)N1CCCOC1 | -3.81 |
| O=C1C=C(NCc2ccncc2)CC(c2ccccc2)C1 (centres unmarked) | -70.7 |
| COc1ccc2nc(C)cc(NCCN3CCOCC3)c2c1 | 15.4 |
| c1ccc([C@H]2CN3C(=N2)Sc2ccccc23)cc1 | -19.2 |
| CCn1c(Cc2c(C)[nH]c3ccccc23)nnc1SCC(N)=O | 13.4 |
| CCOC(=O)C1CCCN(CC(=O)Nc2c(C(=O)OC)[nH]c3ccccc23)C1 (centres unmarked) | -25.2 |
| Cc1ccc(NC(=S)N(CCN(C)C)Cc2cccs2)cc1 | -19.3 |
| COc1ccc(F)cc1S(=O)(=O)Nc1ccc2c(c1)OCO2 | 6.15 |
| CSc1ccc(CNC2CN3CCC2CC3)cc1.Cl (centres unmarked) | -10.7 |
| Br.CCCCn1c(=N)n(CC(=O)c2ccc([N+](=O)[O-])cc2)c2ccccc21 | -71.7 |
| O=C(CN1CCN(C(=O)c2ccccc2)CC1)Nc1cc(S(=O)(=O)N2CCCC2)ccc1Cl | -32.8 |
| N#Cc1ccc(N2CCN(C(=O)c3cccc(F)c3)CC2)c(F)c1 | -66.8 |
| COc1cccc(CN2CCC(C(=O)N3CCC(C)CC3)CC2)c1.O=C(O)C(=O)O | -11 |
| COc1ccc(C)cc1NS(=O)(=O)c1cccc2nonc12 | -10.7 |
| O=C1C2C3C=CC(C2C(=O)N1C1CCCCC1)C1C(=O)N(C2CCCCC2)C(=O)C31 (centres unmarked) | 14.7 |
| C/C(=N\NC(=O)c1ccccc1O)C1C(=O)c2ccccc2C1=O | -0.25 |
| Cc1sc2ncnc(NCCCn3ccnc3)c2c1C | -46.1 |
| CCN(CC)CCN1C(=O)c2ccccc2NC1c1cccc(F)c1 (centres unmarked) | -68.2 |
| COC(=O)c1cc(OC)c(OC)cc1NC(=S)N1CCN(Cc2ccccc2)CC1 | 6.28 |
| C=CCNC(=S)N1CCOCC1 | -1.69 |
